Values without a mark were called inactive. Results filed as inconclusive are left out. Where a call stands in place of a potency, no number is given. Calls of active or inactive are those of the source. Unless noted, calls follow the shape of the dose curve; as a rule, active = well fitted curve in the direction sought with a large enough effect in the repeat runs; inconclusive = weak or mixed curves; inactive = no such curve, though single readings can be large; an effect the other way counts as inactive or inconclusive.
Experiments:
[1] = A CellTox Green Cytotoxicity Assay to monitor cytotoxicity in HEK293 cells - 32 hour (AID 1224881); also: nearly all actives have a fitted effect of over 40% in size; also: potency is read from the fitted curve at half-maximal effect
How it was run: (§1)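 Real-time, in one plate: 600 HEK293 cells/well with dead-cell DNA dye, pinned compound after 5 h, 37 C incubation over 40 h; viable cells give no appreciable fluorescence.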

[2] = A CellTox Green Cytotoxicity Assay to monitor cytotoxicity in HepG2 cells - 0 hour (AID 1224882); also: nearly all actives have a fitted effect of over 35% in size
How it was run: (§2)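 Cytotoxicity was tracked as dead-cell DNA fluorescence in HepG2 cells treated with test compounds at 37 C; each time-point value comes from one kinetic series spanning 0, 8, 16, 24, 32 and 40 h.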

[3] = A CellTox Green Cytotoxicity Assay to monitor cytotoxicity in HEK293 cells - 8 hour (AID 1224884); also: nearly all actives have a fitted effect of over 35% in size
How it was run: as §1

[4] = qHTS RealTime-Glo MT Cell Viability Assay in HepG2 cells - 16 hour (AID 1224885); also: nearly all actives have a fitted effect of over 50% in size
How it was run: (§3)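 HepG2 suspension premixed with RealTime-Glo reagents is plated at 600 cells per well and left 5 h at 37 C/5% CO2. Compounds in DMSO then go in, and bioluminescence reflecting viable cell number is recorded over 40 h.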

[5] = qHTS RealTime-Glo MT Cell Viability Assay in HEK293 cells - 8 hour (AID 1224887); also: nearly all actives have a fitted effect of over 50% in size; also: potency is read from the fitted curve at half-maximal effect; as to activity change, negative = cytotoxicity: top concentration of the series differs between compounds
How it was run: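 Kinetic, non-lysing viability readout. Seed HEK293 (600/well) with reagent, incubate 5 h at 37 C/5% CO2, pin 23 nL compound in DMSO, incubate at 37 C, read luminescence at 0, 8, 16, 24, 32, 40 h.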

[6] = A CellTox Green Cytotoxicity Assay to monitor cytotoxicity in HEK293 cells - 16 hour (AID 1224888); also: nearly all actives have a fitted effect of over 35% in size; also: potency is read from the fitted curve at half-maximal effect
How it was run: as §1

[7] = qHTS assay to identify small molecule antagonists of the estrogen receptor alpha (ER-alpha) signaling pathway using the BG1 cell line in the presence of 0.1 nM 17-beta-estradiol - cell viability counter screen (AID 1259241); also: nearly all actives have a fitted effect of over 40% in size; also: potency is read from the fitted curve at half-maximal effect
How it was run: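 Estradiol-stimulated (0.1 nM) VM7Luc4E2 cells exposed to compounds 22 hr; viability measured by fluorescence of cleaved CellTiter-Fluor substrate after 30 min.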

[8] = qHTS assay to identify small molecule antagonists of the androgen receptor (AR) signaling pathway using the MDA cell line in the presence of 0.5 nM R1881 - cell viability counter screen (AID 1259242); also: nearly all actives have a fitted effect of over 45% in size; also: potency is read from the fitted curve at half-maximal effect
How it was run: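 Cells seeded at 3,000/well and allowed 5 hr at 37C, 0% CO2 before compound transfer and R1881 (0.5 nM final) addition; 16 hr later, live-cell protease fluorescence indicated cytotoxicity.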

[9] = qHTS assay to identify small molecule HDAC inhibitors (AID 1259364); also: potency is read from the fitted curve at half-maximal effect;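 also: wild-type HCT-116 cells with endogenous class I/II HDAC activity; nearly all actives have a fitted effect of over 45% in size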
How it was run: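 HCT-116 wt cells, 1,500/well, overnight attach. Compounds (DMSO) 2 h, 37 °C. HDAC-Glo I/II, 30 min RT. Luminescence.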

[10] = qHTS assay to identify small molecule HDAC inhibitors - cell viability counter screen (AID 1259365); also: series mostly up to about 92 µM; nearly all actives have a fitted effect of over 50% in size
How it was run: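 After overnight seeding at 1,500 cells per well, wild-type HCT-116 cultures took up compounds in DMSO for 2hr at 37 C. Viable cell content came from luminescence with CellTiter-Glo.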

[11] = qHTS assay to identify small molecule agonists of the sonic hedgehog signaling (Shh) pathway - cell viability counter screen (AID 1259366); also: nearly all actives have a fitted effect of over 50% in size
How it was run: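 Same-well cytotoxicity read. Gli1-Luc reporter 3T3 cells; compounds 24hr, 37C/5% CO2; CellTiter-Fluor fluorescence.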

[12] = qHTS assay to identify small molecule antagonists of the sonic hedgehog signaling (Shh) pathway - cell viability counter screen (AID 1259367); also: nearly all actives have a fitted effect of over 55% in size
How it was run: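 Cytotoxicity was assessed in parallel with Shh reporter activity by measuring live-cell protease fluorescence (CellTiter-Fluor) in NIH/3T3 cells stably carrying Gli1-Luc, treated with compound under conditioned medium stimulation for 23 hr plus 1 hr reagent incubation.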

[13] = qHTS assay to identify small molecule agonists of the sonic hedgehog signaling (Shh) pathway (AID 1259368; calls by dose curve;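 also: NIH/3T3-derived 3T3Gli1-Luc cells carrying a stable Gli1-driven firefly luciferase reporter; series mostly up to about 92 µM; nearly all actives have a fitted effect of over 15% in size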)
How it was run: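 Following a 24 hr incubation with DMSO-dissolved compounds at 37 C, 5% CO2, Gli1-Luc NIH/3T3-derived cells received luciferase reagent for 30 min at room temperature prior to luminescence measurement.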

[14] = qHTS RealTime-Glo MT Cell Viability Assay in HEK293 cells - 24 hour (AID 1224886); also: nearly all actives have a fitted effect of over 50% in size; also: potency is read from the fitted curve at half-maximal effect; as to activity change, negative = cytotoxicity: top concentration of the series differs between compounds
How it was run: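 Reads taken at 0, 8, 16, 24, 32 and 40 h from the same wells. HEK293 cells (600/well) carried RealTime-Glo reagents from seeding, with compound added after a 5 h settle at 37 C.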

[15] = qHTS RealTime-Glo MT Cell Viability Assay in HepG2 cells - 0 hour (AID 1224889); also: nearly all actives have a fitted effect of over 50% in size
How it was run: as §3

[16] = A CellTox Green Cytotoxicity Assay to monitor cytotoxicity in HepG2 cells - 8 hour (AID 1224890); also: nearly all actives have a fitted effect of over 45% in size
How it was run: as §2

[17] = biological target: Estrogen receptor (Homo sapiens) (UniProt P03372); test: qHTS assay to identify small molecule antagonists of the estrogen receptor alpha (ER-alpha) signaling pathway using the BG1 cell line in the presence of 0.1 nM 17-beta-estradiol (AID 1259244); also: nearly all actives have a fitted effect of over 50% in size
How it was run: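 Luciferase signal from VM7Luc4E2 ERE-reporter cells, co-dosed with test compound and 0.1 nM final 17beta-estradiol for 22 h, read with ONE-Glo.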

[18] = qHTS assay to identify small molecule phospholipidosis (PLD) inducers (AID 1259344; active = well fitted curve in the direction sought with a large enough effect; an effect the other way counts as inactive or inconclusive)
How it was run: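 Cells (HepG2, 900 per well) attach for 4 h, receive LipidTOX Red and compound together, incubate 24 h at 37 C, are fixed 30 min with paraformaldehyde/Hoechst, then imaged at one site per well.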

[19] = A CellTox Green Cytotoxicity Assay to monitor cytotoxicity in HepG2 cells - 32 hour (AID 1224883); also: nearly all actives have a fitted effect of over 50% in size; also: potency is read from the fitted curve at half-maximal effect
How it was run: as §2

[20] = biological target: Androgen receptor (Homo sapiens) (UniProt P10275); test: qHTS assay to identify small molecule antagonists of the androgen receptor (AR) signaling pathway using the MDA cell line in the presence of 0.5 nM R1881 (AID 1259243); also: nearly all actives have a fitted effect of over 50% in size; also: potency is read from the fitted curve at half-maximal effect
How it was run: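 Luminescence from an AR/GR-responsive MMTV-luciferase construct in MDA-kb2 breast carcinoma cells, read 30 min after ONE-Glo, following 16 hr co-treatment with compounds and 0.5 nM R1881.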

Estrogen receptor (Homo sapiens), sequence (P03372 whole entry, looked up): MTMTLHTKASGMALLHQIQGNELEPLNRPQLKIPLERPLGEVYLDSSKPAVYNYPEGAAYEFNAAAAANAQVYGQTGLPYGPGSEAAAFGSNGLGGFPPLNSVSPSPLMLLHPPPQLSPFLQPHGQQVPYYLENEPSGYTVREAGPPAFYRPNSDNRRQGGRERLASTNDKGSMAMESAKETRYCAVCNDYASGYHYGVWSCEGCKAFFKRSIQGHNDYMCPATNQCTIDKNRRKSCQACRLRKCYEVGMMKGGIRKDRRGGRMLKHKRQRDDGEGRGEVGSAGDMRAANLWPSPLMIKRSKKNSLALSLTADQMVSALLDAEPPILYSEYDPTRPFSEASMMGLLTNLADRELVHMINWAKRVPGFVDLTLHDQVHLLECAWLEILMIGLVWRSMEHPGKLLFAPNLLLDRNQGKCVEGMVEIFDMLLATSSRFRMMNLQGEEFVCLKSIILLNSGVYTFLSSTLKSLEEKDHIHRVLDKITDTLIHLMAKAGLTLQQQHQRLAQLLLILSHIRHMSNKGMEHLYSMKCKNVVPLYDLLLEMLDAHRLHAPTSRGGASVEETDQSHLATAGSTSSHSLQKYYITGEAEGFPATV
Androgen receptor (Homo sapiens), sequence (P10275 whole entry, looked up): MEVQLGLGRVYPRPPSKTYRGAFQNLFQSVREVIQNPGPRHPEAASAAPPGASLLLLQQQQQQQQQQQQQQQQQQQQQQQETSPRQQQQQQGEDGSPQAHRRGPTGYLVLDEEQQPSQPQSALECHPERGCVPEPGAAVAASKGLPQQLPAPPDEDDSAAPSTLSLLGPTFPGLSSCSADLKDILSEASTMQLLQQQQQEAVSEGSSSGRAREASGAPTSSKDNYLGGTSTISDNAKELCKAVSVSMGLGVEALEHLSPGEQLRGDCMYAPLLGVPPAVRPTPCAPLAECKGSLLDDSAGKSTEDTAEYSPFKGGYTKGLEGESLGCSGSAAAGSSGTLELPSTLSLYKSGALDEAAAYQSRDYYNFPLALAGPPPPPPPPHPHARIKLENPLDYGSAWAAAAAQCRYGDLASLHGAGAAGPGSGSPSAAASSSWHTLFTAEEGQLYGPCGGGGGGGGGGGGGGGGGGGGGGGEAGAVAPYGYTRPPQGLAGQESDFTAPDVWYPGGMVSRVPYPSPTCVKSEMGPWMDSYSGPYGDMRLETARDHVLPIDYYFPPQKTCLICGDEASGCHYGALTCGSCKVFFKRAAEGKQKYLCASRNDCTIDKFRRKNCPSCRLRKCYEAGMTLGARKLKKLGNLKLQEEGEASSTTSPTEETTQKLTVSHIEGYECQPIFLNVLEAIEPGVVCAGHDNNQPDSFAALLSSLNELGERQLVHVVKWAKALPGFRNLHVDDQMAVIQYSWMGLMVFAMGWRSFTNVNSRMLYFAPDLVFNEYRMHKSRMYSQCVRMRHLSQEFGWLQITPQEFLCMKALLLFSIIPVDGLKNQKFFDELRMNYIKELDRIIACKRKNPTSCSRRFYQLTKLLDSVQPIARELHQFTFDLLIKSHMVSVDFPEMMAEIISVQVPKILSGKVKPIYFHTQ

## c1ccc(C(O[C@H]2CCCN(CCc3ccc4c(c3)OCO4)C2)c2ccccc2)cc1
[1]
  Potency: inactive
[2]
  Potency: inactive
[3]
  Potency: inactive
[4]
  Potency: inactive
[5]
  Potency: inactive
[6]
  Potency: inactive
[7]
  Potency: inactive
[8]
  Potency: inactive
[9]
  Potency: inactive
[10]
  Potency: inactive
[11]
  Potency: inactive
[12]
  Potency: inactive
[13]
  outcome: inactive

## ClCCOCCOCCCl
[1]
  Potency: inactive
[2]
  Potency: inactive
[3]
  Potency: inactive
[4]
  Potency: inactive
[14]
  Potency: inactive
[6]
  Potency: inactive
[15]
  Potency: inactive
[16]
  Potency: inactive
[7]
  Potency: inactive
[8]
  Potency: inactive
[17]
  Potency: inactive
[9]
  Potency: inactive
[10]
  Potency: inactive
[11]
  Potency: inactive
[12]
  Potency: inactive
[13]
  outcome: inactive

## CCOC(=O)C1=C[C@]2(CC)CCCN3CCc4c(n1c1ccccc41)[C@@H]32
[1]
  Potency: inactive
[2]
  Potency: inactive
[3]
  Potency: inactive
[4]
  Potency: inactive
[6]
  Potency: inactive
[15]
  Potency: inactive
[16]
  Potency: inactive
[7]
  Potency: inactive
[8]
  Potency: inactive
[17]
  Potency: inactive
[18]
  Potency: inactive
[9]
  Potency: inactive
[10]
  Potency: inactive
[11]
  Potency: inactive
[12]
  Potency: inactive
[13]
  outcome: inactive

## CN(C)c1ccc(/C=C/c2ccc([N+](=O)[O-])cc2)cc1
[1]
  cytotoxicity increase: 15.1% [at 6.97 µM]
[2]
  cytotoxicity: 4.44% [at 6.97 µM]
[19]
  cytotoxicity increase: 16% [at 6.97 µM]
[5]
  activity change, negative = cytotoxicity: -2.66% [at 6.97 µM]
[16]
  cytotoxicity increase: 23.9% [at 6.97 µM]
[8]
  viability change, negative = cytotoxic: 4% [at 8.39 µM]
[9]
  Potency: 0.872 µM (active)
[10]
  activity change, negative = cytotoxicity: -0.457% [at 8.39 µM]
[12]
  viability change, negative = cytotoxic: 8.12% [at 8.39 µM]
[13]
  activity change: 7.46% [at 8.39 µM]

## CCCCCCCCCc1ccc(OCCOCCO)cc1
[1]
  Potency: 14.5 µM (active)
[2]
  Potency: inactive
[19]
  Potency: 20.5 µM (active)
[14]
  Potency: 1.3 µM (active)
[5]
  Potency: 3.25 µM (active)
[6]
  Potency: 14.5 µM (active)
[7]
  Potency: 8.1 µM (active)
[8]
  Potency: 5.74 µM (active)
[20]
  Potency: 2.28 µM (active)
[18]
  Potency: inactive
[9]
  Potency: inactive
[10]
  Potency: inactive
[13]
  outcome: inactive

## CCCn1cnc2c1c(=O)n(CCCCC(C)=O)c(=O)n2C
[1]
  Potency: inactive
[2]
  Potency: inactive
[3]
  Potency: inactive
[14]
  Potency: inactive
[5]
  Potency: inactive
[15]
  Potency: inactive
[16]
  Potency: inactive
[7]
  Potency: inactive
[8]
  Potency: inactive
[20]
  Potency: inactive
[17]
  Potency: inactive
[18]
  Potency: inactive
[9]
  Potency: inactive
[10]
  Potency: inactive
[11]
  Potency: inactive
[12]
  Potency: inactive
[13]
  outcome: inactive

## CC(=O)c1ccc2c(c1)N(CCCN(C)C)c1ccccc1S2
[1]
  Potency: inactive
[2]
  Potency: inactive
[3]
  Potency: inactive
[4]
  Potency: inactive
[14]
  Potency: inactive
[5]
  Potency: inactive
[15]
  Potency: inactive
[16]
  Potency: inactive
[7]
  Potency: inactive
[8]
  Potency: inactive
[17]
  Potency: inactive
[10]
  Potency: inactive
[13]
  outcome: inactive

## CC(C)(C)OCC1CO1 (stereo not drawn)
[1]
  Potency: inactive
[2]
  Potency: inactive
[3]
  Potency: inactive
[4]
  Potency: inactive
[5]
  Potency: inactive
[6]
  Potency: inactive
[15]
  Potency: inactive
[16]
  Potency: inactive
[7]
  Potency: inactive
[8]
  Potency: inactive
[9]
  Potency: inactive
[10]
  Potency: inactive
[11]
  Potency: inactive
[12]
  Potency: inactive
[13]
  outcome: inactive

— PubChem BioAssay (Tox21)
